Experiment [1] has as its target Protein kinase C gamma type (Homo sapiens) (UniProt P05129). Conditions: at 1 µM.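 Note: each value is an averaged percent inhibition of the enzyme.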
For experiment [2], the target named is T1, Protein kinase C iota type (Homo sapiens) (UniProt P41743).
T1 sequence (whole entry): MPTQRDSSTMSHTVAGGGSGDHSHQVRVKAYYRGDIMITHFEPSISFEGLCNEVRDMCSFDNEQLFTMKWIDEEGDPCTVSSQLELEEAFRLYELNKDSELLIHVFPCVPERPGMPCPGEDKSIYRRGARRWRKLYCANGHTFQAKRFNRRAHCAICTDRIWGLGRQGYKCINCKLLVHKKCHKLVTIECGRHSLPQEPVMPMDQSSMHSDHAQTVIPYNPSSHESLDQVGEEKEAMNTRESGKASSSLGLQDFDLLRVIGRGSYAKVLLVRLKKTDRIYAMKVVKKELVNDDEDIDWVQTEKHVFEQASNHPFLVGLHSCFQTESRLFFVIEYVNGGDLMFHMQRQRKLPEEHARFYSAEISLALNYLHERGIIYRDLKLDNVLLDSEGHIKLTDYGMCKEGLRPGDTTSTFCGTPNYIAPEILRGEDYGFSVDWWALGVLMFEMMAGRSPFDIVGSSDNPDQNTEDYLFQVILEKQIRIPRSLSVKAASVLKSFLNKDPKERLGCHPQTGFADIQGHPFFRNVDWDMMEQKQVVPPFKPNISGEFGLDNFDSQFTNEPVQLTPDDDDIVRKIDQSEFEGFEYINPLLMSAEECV
As to conditions: at 0.1 µM.

For experiment [3], the target named is T1, Protein kinase C iota type (Homo sapiens). As to conditions: at 1 µM.
Experiment [4] has as its target Protein kinase C theta type (Homo sapiens) (UniProt Q04759). Conditions: at 0.1 µM.
The target is the same in experiment [5]. As to conditions: at 1 µM.
For experiment [6], the target named is Protein kinase C beta type (Homo sapiens) (UniProt P05771). Conditions: at 0.1 µM.
Sequence of Protein kinase C beta type (Homo sapiens) (P05771 2-671 limits assumed): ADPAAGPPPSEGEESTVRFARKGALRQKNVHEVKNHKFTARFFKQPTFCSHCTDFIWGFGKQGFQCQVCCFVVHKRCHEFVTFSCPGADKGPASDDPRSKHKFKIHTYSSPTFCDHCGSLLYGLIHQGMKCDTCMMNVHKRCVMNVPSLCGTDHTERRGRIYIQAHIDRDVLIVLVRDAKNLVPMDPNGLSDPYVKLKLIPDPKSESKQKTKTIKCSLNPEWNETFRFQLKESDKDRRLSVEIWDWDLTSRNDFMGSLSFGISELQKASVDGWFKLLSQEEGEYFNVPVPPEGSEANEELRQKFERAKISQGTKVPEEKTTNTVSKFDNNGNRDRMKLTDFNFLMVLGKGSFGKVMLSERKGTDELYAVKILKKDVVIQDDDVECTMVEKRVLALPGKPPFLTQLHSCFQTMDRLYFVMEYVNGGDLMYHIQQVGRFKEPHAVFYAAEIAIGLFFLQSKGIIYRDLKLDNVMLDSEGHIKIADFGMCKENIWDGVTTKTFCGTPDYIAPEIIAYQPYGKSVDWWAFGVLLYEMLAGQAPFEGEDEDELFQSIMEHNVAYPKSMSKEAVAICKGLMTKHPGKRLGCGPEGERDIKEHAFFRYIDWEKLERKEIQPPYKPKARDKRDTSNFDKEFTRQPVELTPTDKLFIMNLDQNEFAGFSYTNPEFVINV
Experiment [7] has the same target. As to conditions: at 1 µM.
Experiment [8] has as its target T2, Serine/threonine-protein kinase D1 (Homo sapiens) (UniProt Q15139).
T2 sequence (whole entry): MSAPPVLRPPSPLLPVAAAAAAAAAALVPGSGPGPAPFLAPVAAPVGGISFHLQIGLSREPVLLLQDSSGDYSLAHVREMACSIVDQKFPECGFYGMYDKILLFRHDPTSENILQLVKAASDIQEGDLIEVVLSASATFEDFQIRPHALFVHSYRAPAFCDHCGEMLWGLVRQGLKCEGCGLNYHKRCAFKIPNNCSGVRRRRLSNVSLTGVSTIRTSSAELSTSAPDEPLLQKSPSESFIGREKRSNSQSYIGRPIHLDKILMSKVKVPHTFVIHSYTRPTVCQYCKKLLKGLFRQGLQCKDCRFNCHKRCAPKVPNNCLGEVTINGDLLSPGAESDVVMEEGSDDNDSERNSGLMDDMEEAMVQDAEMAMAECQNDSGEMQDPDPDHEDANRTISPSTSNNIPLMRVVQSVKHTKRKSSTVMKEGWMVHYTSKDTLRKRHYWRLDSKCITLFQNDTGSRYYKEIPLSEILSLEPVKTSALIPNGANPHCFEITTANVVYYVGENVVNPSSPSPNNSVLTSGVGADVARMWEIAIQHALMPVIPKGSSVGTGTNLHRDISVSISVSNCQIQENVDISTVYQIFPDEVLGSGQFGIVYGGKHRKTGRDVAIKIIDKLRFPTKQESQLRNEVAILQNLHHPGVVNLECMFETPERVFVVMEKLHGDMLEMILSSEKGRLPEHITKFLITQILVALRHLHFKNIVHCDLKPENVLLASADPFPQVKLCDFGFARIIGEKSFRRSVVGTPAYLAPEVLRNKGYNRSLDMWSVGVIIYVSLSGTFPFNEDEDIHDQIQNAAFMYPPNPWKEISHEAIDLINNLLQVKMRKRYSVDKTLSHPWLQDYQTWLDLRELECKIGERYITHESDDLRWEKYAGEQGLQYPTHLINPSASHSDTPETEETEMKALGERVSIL
As to conditions: at 0.1 µM.

In experiment [9] the target is T2, Serine/threonine-protein kinase D1 (Homo sapiens). Conditions: at 1 µM.
Experiment [10] deals with T3, Serine/threonine-protein kinase D2 (Homo sapiens) (UniProt Q9BZL6).
T3 sequence (whole entry): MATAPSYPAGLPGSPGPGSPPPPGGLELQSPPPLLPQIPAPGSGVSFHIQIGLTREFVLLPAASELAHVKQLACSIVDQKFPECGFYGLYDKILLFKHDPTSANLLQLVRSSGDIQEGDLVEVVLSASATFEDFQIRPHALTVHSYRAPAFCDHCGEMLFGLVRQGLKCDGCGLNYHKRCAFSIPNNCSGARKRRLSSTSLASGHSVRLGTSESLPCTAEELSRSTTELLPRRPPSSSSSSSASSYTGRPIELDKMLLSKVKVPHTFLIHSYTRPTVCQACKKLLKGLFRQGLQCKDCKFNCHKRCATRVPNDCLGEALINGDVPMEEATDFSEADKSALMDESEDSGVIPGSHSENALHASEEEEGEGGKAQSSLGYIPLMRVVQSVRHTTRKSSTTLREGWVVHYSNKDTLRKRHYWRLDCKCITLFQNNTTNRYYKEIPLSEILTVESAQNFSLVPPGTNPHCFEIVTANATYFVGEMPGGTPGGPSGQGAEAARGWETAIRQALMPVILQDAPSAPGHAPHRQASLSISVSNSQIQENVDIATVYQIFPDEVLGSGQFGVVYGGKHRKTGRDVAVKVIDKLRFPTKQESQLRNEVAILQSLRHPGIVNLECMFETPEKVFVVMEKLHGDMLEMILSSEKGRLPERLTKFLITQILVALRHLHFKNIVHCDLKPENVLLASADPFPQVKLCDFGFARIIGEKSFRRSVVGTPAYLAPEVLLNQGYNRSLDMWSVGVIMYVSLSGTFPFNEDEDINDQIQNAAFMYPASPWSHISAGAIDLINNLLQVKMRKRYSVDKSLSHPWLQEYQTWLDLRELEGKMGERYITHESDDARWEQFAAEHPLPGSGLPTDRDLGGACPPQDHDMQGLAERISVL
As to conditions: at 0.1 µM.

Experiment [11] addresses T3, Serine/threonine-protein kinase D2 (Homo sapiens). As to conditions: at 1 µM.
The target of experiment [12] is T4, Serine/threonine-protein kinase D3 (Homo sapiens) (UniProt O94806).
T4 sequence (whole entry): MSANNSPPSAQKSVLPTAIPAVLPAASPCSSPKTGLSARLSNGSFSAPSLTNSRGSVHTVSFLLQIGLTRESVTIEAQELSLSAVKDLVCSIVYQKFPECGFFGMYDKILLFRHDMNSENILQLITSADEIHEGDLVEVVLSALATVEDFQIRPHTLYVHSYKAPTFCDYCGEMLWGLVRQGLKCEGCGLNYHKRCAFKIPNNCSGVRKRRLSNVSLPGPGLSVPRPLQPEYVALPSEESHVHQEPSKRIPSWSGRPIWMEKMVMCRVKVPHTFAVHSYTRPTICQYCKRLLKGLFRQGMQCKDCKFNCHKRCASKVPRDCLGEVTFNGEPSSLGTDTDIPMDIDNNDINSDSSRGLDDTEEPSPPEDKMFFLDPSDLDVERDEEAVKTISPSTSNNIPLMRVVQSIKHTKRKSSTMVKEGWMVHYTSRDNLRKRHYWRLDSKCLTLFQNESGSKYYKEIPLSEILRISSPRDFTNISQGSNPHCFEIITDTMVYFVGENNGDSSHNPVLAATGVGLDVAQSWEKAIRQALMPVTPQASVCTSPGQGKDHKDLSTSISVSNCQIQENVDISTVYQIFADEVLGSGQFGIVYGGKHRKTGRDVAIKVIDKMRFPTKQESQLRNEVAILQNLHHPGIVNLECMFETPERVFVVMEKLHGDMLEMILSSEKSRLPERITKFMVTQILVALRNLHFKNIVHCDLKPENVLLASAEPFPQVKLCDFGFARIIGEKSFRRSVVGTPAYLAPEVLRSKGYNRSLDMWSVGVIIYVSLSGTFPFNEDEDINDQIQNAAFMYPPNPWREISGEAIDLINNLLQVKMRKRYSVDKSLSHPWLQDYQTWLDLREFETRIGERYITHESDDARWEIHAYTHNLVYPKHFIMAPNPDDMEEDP
Conditions: at 0.1 µM.

Experiment [13] addresses T4, Serine/threonine-protein kinase D3 (Homo sapiens). As to conditions: at 1 µM.
Experiment [14] has as its target T5, cGMP-dependent protein kinase 1 (Homo sapiens) (UniProt Q13976).
T5 sequence (whole entry): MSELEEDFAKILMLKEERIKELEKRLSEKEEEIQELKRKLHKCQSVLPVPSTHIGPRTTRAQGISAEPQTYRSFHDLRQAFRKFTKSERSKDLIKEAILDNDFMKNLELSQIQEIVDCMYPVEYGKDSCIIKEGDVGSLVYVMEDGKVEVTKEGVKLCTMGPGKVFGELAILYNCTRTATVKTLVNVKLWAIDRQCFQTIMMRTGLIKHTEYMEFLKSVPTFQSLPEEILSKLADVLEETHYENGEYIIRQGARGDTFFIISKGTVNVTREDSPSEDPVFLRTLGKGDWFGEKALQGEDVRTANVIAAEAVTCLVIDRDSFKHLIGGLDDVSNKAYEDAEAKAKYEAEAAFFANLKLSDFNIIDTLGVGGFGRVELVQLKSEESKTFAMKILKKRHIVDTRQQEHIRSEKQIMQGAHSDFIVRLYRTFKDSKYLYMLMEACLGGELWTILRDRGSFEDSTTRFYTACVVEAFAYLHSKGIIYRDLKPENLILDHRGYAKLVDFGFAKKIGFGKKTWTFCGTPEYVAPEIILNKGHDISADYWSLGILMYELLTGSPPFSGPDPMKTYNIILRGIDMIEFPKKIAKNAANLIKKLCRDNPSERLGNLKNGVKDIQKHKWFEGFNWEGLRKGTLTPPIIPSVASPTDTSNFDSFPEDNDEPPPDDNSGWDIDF
As to conditions: at 0.1 µM.

Experiment [15] concerns the target T5, cGMP-dependent protein kinase 1 (Homo sapiens). Conditions: at 1 µM.
In experiment [16] the target is T6, cGMP-dependent protein kinase 2 (Homo sapiens) (UniProt Q13237).
T6 sequence (whole entry): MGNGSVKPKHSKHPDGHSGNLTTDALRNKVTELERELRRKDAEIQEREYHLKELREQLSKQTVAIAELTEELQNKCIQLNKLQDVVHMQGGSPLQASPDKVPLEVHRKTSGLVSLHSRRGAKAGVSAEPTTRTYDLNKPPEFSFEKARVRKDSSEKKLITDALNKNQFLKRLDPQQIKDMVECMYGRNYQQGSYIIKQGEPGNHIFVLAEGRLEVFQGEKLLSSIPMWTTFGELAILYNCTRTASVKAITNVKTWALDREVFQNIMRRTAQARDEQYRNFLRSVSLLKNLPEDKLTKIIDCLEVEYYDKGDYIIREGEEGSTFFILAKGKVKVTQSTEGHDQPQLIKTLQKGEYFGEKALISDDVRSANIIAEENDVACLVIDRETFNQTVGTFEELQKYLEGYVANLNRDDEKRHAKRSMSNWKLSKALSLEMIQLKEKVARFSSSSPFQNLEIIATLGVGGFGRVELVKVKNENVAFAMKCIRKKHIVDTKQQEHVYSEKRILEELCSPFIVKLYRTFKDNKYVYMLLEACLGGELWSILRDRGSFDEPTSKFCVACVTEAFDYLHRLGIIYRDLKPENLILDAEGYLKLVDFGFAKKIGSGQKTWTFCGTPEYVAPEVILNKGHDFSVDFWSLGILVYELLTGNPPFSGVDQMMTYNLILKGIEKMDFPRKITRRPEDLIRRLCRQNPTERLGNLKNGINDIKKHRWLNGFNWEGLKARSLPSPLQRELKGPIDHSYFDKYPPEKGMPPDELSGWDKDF
As to conditions: at 0.1 µM.

Experiment [17] deals with T6, cGMP-dependent protein kinase 2 (Homo sapiens). As to conditions: at 1 µM.
Experiment [18] addresses T7, cAMP-dependent protein kinase catalytic subunit PRKX (Homo sapiens) (UniProt P51817).
T7 sequence (whole entry): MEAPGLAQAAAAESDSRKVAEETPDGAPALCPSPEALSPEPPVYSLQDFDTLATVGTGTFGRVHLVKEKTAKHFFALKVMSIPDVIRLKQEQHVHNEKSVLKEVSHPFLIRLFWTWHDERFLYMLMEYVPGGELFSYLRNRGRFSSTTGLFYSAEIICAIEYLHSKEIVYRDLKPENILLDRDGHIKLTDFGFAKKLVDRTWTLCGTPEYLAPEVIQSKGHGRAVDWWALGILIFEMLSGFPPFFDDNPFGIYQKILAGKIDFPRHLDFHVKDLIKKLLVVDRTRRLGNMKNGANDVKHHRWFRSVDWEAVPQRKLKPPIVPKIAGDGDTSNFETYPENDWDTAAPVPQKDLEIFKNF
As to conditions: at 0.1 µM.

In experiment [19] the target is T7, cAMP-dependent protein kinase catalytic subunit PRKX (Homo sapiens). Conditions: at 1 µM.
In experiment [20] the target is Rho-associated protein kinase 1 (Homo sapiens) (UniProt Q13464). Conditions: at 0.1 µM.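 Note: values are mean percent inhibition of ROCK1.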
Sequence of Rho-associated protein kinase 1 (Homo sapiens) (Q13464 2-1354 limits assumed): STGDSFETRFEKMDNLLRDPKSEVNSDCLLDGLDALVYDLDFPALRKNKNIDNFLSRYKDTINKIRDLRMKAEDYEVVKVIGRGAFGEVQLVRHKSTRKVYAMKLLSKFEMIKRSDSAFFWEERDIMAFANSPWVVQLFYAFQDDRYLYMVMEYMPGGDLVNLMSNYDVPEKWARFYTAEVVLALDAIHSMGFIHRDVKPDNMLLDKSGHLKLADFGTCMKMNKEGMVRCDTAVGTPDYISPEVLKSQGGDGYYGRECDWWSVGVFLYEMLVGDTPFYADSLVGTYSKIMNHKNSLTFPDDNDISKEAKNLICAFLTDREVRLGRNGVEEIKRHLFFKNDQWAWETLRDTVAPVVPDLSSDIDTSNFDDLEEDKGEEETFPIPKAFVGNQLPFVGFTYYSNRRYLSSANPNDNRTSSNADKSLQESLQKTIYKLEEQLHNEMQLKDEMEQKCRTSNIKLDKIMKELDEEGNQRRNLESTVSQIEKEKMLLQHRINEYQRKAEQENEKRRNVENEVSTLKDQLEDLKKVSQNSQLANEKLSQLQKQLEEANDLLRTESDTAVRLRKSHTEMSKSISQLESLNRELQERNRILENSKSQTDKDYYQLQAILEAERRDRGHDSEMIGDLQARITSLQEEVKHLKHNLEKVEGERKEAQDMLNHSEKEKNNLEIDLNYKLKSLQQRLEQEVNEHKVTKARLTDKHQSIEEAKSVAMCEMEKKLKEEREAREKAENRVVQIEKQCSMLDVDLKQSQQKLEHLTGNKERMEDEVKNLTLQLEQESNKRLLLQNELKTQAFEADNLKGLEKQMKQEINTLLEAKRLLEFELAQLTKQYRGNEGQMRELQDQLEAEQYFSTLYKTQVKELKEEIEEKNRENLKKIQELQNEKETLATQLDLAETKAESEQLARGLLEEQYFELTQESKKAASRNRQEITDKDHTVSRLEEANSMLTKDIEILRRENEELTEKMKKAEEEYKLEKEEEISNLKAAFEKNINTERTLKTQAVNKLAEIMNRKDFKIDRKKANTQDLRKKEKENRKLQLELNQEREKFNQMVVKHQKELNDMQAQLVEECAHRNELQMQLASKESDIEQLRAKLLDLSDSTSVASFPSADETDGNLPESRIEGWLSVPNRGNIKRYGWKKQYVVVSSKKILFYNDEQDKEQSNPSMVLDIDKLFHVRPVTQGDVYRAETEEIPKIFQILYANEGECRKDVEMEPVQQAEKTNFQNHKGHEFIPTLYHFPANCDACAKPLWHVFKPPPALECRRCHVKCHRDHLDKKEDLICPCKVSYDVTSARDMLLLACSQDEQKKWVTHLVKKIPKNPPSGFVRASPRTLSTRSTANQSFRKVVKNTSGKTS

Each structure is given as a SMILES string.

The term inhibition denotes how much of the control response was suppressed.

Sequence of Protein kinase C theta type (Homo sapiens) (Q04759 whole entry, looked up): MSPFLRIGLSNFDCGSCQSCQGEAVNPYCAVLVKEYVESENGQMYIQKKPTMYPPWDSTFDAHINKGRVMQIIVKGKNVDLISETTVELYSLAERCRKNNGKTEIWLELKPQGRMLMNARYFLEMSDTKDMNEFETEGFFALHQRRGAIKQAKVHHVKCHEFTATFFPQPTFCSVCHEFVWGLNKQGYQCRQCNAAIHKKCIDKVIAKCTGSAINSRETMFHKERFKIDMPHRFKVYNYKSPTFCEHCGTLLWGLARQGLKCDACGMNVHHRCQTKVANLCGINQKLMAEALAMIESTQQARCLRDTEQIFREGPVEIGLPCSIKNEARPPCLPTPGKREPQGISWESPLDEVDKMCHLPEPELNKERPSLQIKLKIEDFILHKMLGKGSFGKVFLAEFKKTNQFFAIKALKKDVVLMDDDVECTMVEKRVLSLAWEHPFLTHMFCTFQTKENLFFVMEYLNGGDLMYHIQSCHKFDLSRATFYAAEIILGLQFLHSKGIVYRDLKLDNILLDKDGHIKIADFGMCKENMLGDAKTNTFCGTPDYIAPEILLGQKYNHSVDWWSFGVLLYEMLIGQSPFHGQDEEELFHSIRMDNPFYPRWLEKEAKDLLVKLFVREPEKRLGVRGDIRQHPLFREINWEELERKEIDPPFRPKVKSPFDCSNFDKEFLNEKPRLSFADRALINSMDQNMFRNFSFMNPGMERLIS

As for `CCCN1CCC(c2ccc(Nc3nc(Nc4cc(F)ccc4C(N)=O)c4cc[nH]c4n3)c(OC)c2)CC1`, the inhibition in experiment [1] amounted to 29.8%; in [2], 0.78%; in experiment [3], 1.12%; in experiment [4], 2.2%; in experiment [5], 8.87%; in [6] it was 1.54%. In addition, the inhibition in [7] was 6.05%; in experiment [8] it was 21.5%; in experiment [9], 73.8%; in [10] it was 18%; in experiment [11], 75.7%; in [12], 13.6%. The inhibition worked out at 65.9% in experiment [13]; 9.75% in [14]; 46.5% in experiment [15]; 8.54% in [16]; 47% in experiment [17]; 1.4% in experiment [18]. The inhibition is 4.23% in experiment [19] and 17.2% in [20].

(Values after ChEMBL document CHEMBL1961873, “Compounds: GSK PKIS; Assays: Nanosyn kinase panel” (2012).)
